Shown are actives, neighbours in structure and some others; about 6% of the full set was active somewhere.
CRE Fsk mod – CRE-bla signaling modulation under forskolin stimulation | CHO CRE-bla reporter (cAMP response element driving beta-lactamase), forskolin EC10, beta-lactamase ratio | AID 662 | Potency, µM (series often up to 38.2 µM), without a hit: at the highest dose activity change, negative = inhibition, usual class: activators | 71,000 compounds, 2.5% hits; active means well fitted activation curve with a large enough effect in the signal ratio, with a control signal flat, not every such curve was filed as active; inconclusive means small, poorly fitted or top-dose-only effect, or effect the other way, or a change in a side signal; the % refers to the signal ratio; further: % of control where 0% means no effect
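Cells were plated overnight at 37 °C, exposed to compound titrations plus EC10 NKH 477 for 3 h, then given CCF4 dye for 2 h at room temperature. Blue/green (460/530 nm) ratio was converted to %Activity and AC50 values calculated.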
HEK293 cAMP ctrl – raises cAMP in parental HEK293 cells, TSHR agonist counter-screen | AID 938 | parental HEK293 CNG cAMP sensor, membrane potential fluorescence | Potency, µM (top dose mostly 57.1 µM), inactives show at the highest dose activation, most hits filed as activators | 73,000 compounds, 2.5% hits; further: % of control where 0% means no effect; nearly all actives have a fitted effect of over 55% in size
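Parental HEK 293 cells stably expressing a cAMP-gated CNG channel were loaded with membrane potential dye containing 100 uM RO 20-1724 for 60 min. Compound added for 30 min; depolarization read as fluorescence intensity at 590 nm.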
TSHR agonist – agonists of human thyroid stimulating hormone receptor; P16473; HEK293-CNG-TSHR cells (CNG channel as cAMP sensor), membrane potential dye, cAMP; Potency, µM (series often up to 57.1 µM), inactives show at the top dose activation, most hits filed as activators; 73,000 compounds, 0.48% hits; AID 926; active means well fitted activation curve with a large enough effect in the main read-out, with a control signal flat, not every such curve was filed as active; inconclusive means small, poorly fitted or top-dose-only effect, or a change in a side signal; inactive means no such curve, though single readings can be large or run the other way; % of control where 0% means no effect;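 further: the control signal comes from parental cells without the receptor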
Target sequence (P16473 whole entry, looked up): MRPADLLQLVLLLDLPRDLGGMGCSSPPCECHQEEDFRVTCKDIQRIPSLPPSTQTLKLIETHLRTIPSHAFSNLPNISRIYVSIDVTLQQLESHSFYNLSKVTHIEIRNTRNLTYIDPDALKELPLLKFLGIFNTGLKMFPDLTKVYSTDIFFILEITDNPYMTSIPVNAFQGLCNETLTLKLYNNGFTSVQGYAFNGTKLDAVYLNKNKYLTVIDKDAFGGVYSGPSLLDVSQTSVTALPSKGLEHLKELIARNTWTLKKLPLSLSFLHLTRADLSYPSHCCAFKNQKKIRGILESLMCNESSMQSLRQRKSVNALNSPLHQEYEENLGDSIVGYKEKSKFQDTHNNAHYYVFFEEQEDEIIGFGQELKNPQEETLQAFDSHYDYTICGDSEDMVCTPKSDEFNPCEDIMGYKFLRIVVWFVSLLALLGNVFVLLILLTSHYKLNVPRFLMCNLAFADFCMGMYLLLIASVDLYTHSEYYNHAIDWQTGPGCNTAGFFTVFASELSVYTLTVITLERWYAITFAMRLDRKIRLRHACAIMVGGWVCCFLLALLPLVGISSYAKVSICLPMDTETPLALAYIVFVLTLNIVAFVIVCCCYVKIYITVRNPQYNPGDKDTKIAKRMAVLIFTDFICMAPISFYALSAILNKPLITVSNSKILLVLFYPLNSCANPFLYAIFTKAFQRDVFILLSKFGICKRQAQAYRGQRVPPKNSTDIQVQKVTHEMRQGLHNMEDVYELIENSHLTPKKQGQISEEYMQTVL
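HEK 293 cells stably expressing TSHR and a modified CNG channel, with CNG-only parental cells as counterscreen, were preloaded 60 min at room temperature with membrane potential dye containing 100 uM RO 20-1724. Compound exposure was 30 min, and depolarization was read as fluorescence at 590 nm.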
ERK AVP block – blocks ERK signaling stimulated by vasopressin | 72,000 compounds, 0.99% hits | AID 995 | Potency, µM (series often up to 57.5 µM), for inactives: at the highest dose activity, negative = inhibition, actives largely listed as inhibitors | HEK293-V1b, vasopressin-stimulated pERK AlphaScreen; further: on the % scale 0 is the no-effect control and ±100 the full control effect; nearly all actives have a fitted effect of over 55% in size
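Overnight-seeded V1b-HEK293 cells in 1% FBS got compound, then vasopressin (25 nM final, 5 min, 37C), then lysis buffer. AlphaScreen detection of phospho-ERK; activity normalized to basal and full-stimulation controls.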
The depositor's hits bear a star; ? = inconclusive; . = no result shown; [ ] = another dose, or the depositor's remark. Unless noted, the call rests on the fitted dose curve; in most records, active means well fitted curve in the direction sought with a large enough effect; inconclusive means small, poorly fitted or top-dose-only effect, or another doubt; inactive means no such curve, though single readings can be large; an effect the other way counts as inactive or inconclusive. Potency means the concentration at half of the fitted maximal effect.

SMILES	CRE Fsk mod	HEK293 cAMP ctrl	TSHR agonist	ERK AVP block
CCc1ccccc1NS(=O)(=O)c1ccc(SC)cc1	13.9%	14.6%	25.1µM*	-4.8%
CCN(CC)S(=O)(=O)c1ccc(Nc2nc3ccccc3n3nnnc23)cc1	5.01µM*	27.7%	.	-12.7%
COc1ccccc1N1CCN(C/C=C/c2ccc(N(C)C)cc2)CC1	-11.1%	-40.9%	?	15.8µM*
O=C(Nc1c2c(nn1-c1ccc(F)cc1)CS(=O)(=O)C2)C12CC3CC(CC(C3)C1)C2	-6.4%	15.8µM*	?	-4.2%
CC(=NCC(=O)O)c1ccccc1	-0.4%[7.6 µM]	2.0%[11.4 µM]	-2.3%[11.4 µM]	0.0%[11.5 µM]
Clc1ccc(C(c2nnnn2C2CCCC2)N2CCSCC2)cc1 (centres undefined)	-6.3%	3.16µM*	?	4.3%
N[C@@H](CSCc1ccc(I)cc1)C(=O)O	5.7%[7.6 µM]	?	?	-13.5%[11.5 µM]
COc1ccc(-c2nnc(SCC(=O)Nc3ncc(C)s3)n2-c2ccccc2)cc1OC	5.01µM*	?	?	-29.8%
NC(=O)NCCS[C@H]1CCCC[C@@H]1O	-10.9%[7.6 µM]	?	?	-2.5%[11.5 µM]
COc1ccc(OC)c(CCNC(=O)Cn2sc3nc(C)cc(C)c3c2=O)c1	?	-4.7%	1.8%	15.8µM*
CCC(=O)N1CCN(c2ccccc2NC(=O)COc2cccc(C)c2)CC1	-5.9%	20µM*	?	-24.7%
COc1ccc(-c2ccc(-c3nnc(Cc4ccc(OC)c(OC)c4)o3)cc2)cc1	4.1%	28.3%	.	-1.5%
OCC1O[C@H](O[C@H]2C(O)C(O)C(O)O[C@@H]2CO)C(O)C(O)C1O (some centres undefined)	.	.	.	14.7%
COc1ncc2nc(-c3ccc(F)cc3)c(=O)n(Cc3cccs3)c2n1	?	20.4%	10.5%	-7.3%
Cc1cnc(CNc2ncnc3ccc(-c4ccccc4C#N)cc23)cn1	10.1%	-6.5%	11.3%	-2.5%
c1ccc(OCCSc2nnc3sc4ccccc4n23)cc1	28.6%	?	?	8.0%
O=c1c2c3nc4ccccc4nc3n(/N=C/c3cccs3)c2ncn1-c1ccccc1	5.01µM*	-19.5%	-16.8%	-14.8%
COc1cc(NC(=O)C2COc3ccccc3O2)c(OC)cc1Cl (centres undefined)	23.9%	15.8µM*	?	7.2%
COc1ccc(NC2c3ccccc3C(=O)N2c2cccnc2)cc1Cl (centres undefined)	5.5%	2.8%	12.7%	-9.3%
CN1/C(=C/C(=O)c2nc(S(C)(=O)=O)ncc2Cl)C(C)(C)c2ccccc21	?	-11.5%	-4.3%	13.4%
O=C(CCC1CCCCC1)Nc1c2c(nn1-c1ccc(F)cc1)CS(=O)(=O)C2	0.5%	3.16µM*	?	-15.8%
Nc1c(C(=O)NCCN2CCOCC2)c2nc3ccccc3nc2n1-c1ccc2c(c1)OCO2	27.3%	17.9%	.	?
O=C(Nc1ccc2oc(-c3ccccc3)nc2c1)c1cccnc1	?	3.1%	-1.8%	-1.4%
Cc1sc2nc3c(C(=O)N4CCN(c5ncccn5)CC4)cccn3c(=O)c2c1C	?	6.1%	6.7%	-16.3%
FC(F)(F)c1cc(-c2ccccc2)nc(N2CCCCC2)n1	11.4%	4.2%	7.7%	64.0%
SMILES	CRE Fsk mod	HEK293 cAMP ctrl	TSHR agonist	ERK AVP block
CCCCOCCCNC(=O)Cc1cccs1	?	1.58µM*	?	-10.7%
COc1ccc(S(=O)(=O)N2CCCCCC2)cc1C(=O)OCc1c(C)noc1C	?	4.9%	10.5%	-1.2%
Cc1sc(NC(=O)CSc2nnc(COc3ccccc3)n2C)c(C#N)c1C	-2.5%	6.31µM*	?	-6.7%
COC(=O)[C@H](Cc1ccccc1)NC(=O)[C@]1(C)C[C@H]1[C@H](NC(=O)OCc1ccccc1)c1ccccc1	-7.9%	5.01µM*	?	-3.3%
Cc1ccc(OCCN2CCN(C(=O)CCC(=O)Nc3nnc(C)s3)CC2)cc1	7.94µM*	-15.9%	12.9%	-11.2%
CCOc1ccc(NC(=O)CC2CC(C)(C)OC2=O)cc1 (centres undefined)	-15.0%	-2.7%	13.4%	-17.0%
COc1cccc(-n2c(SCC(N)=O)nc3c([nH]c4ccccc43)c2=O)c1	21.8%	2.7%	3.2%[11.4 µM]	?
CN1/C(=C\C(=O)C(F)F)C(C)(C)c2ccccc21	6.5%	31.6µM*	?	22.9%
CC(=O)C[C@H](c1ccc([N+](=O)[O-])cc1)c1c(O)c2ccccc2oc1=O	-3.1%[17.1 µM]	-3.4%[25.6 µM]	-6.9%[25.6 µM]	-6.1%[25.7 µM]
CSCC[C@@H](C(=O)O)N(C)C	-1.4%[7.6 µM]	10.8%[11.4 µM]	15.0%[11.4 µM]	-1.7%[11.5 µM]
COc1ccc(C(=O)CSc2nnnn2Cc2ccccc2)cc1	-3.3%	22.0%	15.7%	21.5%
COc1cccc(NC(=O)c2ccccc2-c2nc(-c3ccc(F)cc3)no2)c1	12.6%	31.6µM*	?	-1.6%
CCOc1ccc(-c2nc(C#N)c(N3CCN(C)CC3)o2)cc1	-3.8%	12.2%	20.1%	?
S=c1nc(-c2ccccc2)n(CCN2CCOCC2)c2c1CCCC2	18.9%	0.4%	1.9%	-0.4%
COc1ccc(COn2c(=O)c(C)[n+]([O-])c3ccccc32)cc1OC	10µM*	5.4%	8.1%	?
COc1ccc(C(c2nnnn2CC2CCCO2)N2CCN(c3cccc(C)c3C)CC2)cc1 (centres undefined)	-9.0%	7.94µM*	?	-4.9%
COc1ccc(-c2noc(CSc3nnc(-c4ccncc4)n3-c3ccc(F)cc3)n2)cc1OC	?	26.1%	22.4%	25.1µM*
CN1CCC2(CC1)CCN(C(=O)c1cccc(F)c1)CC2	2.5%	10.6%	8.0%	?
O=C(c1csc2c1CCCC2)n1cccn1	.	6.3%	31.6µM*	.
c1ccc2c(-n3ccnc3)nc(-c3ccoc3)nc2c1	3.16µM*	7.2%	7.4%	-19.8%
COCCNC(=O)[C@H](C)/C=C/C(NC(=O)OCc1ccccc1)c1ccc(C(=O)OC)cc1 (some centres undefined)	-10.0%	21.3%	25.1%	5.7%
CCC(=O)N1CCN(c2ccccc2NC(=O)c2cccc(C)c2)CC1	6.3%	?	?	-11.0%
COCCn1c(=O)c(-c2cccs2)nc2cnc(Oc3ccc(OC)cc3)nc21	10µM*	9.6%	3.8%	4.4%
CCC(C)(C)n1nnnc1CN(Cc1cccs1)Cc1cc2cc(OC)ccc2[nH]c1=O	?	15.8µM*	?	-4.8%
CCc1nc(C)cn1S(=O)(=O)c1ccc(Cl)c(Cl)c1Cl	5.5%	25.1µM*	?	-21.8%
SMILES	CRE Fsk mod	HEK293 cAMP ctrl	TSHR agonist	ERK AVP block
CNC(=O)[C@H](C)[C@H]1C[C@]1(C)[C@H](NC(=O)OCc1ccccc1)c1ccccc1	-10.9%	6.31µM*	?	-25.6%
CCCN(CCC)C[C@@H]1CCCCN1CCNC(=O)N1c2ccccc2C(=O)Nc2cccnc21	-5.9%	15.2%	5.0%	8.0%
COc1ccc(-c2noc(-c3ccccc3-c3ccccc3)n2)cc1OC	7.94µM*	24.6%	17.9%	1.7%
O=C(OCc1nnc(-c2ccccc2)o1)c1ccco1	-3.0%	15.4%	2.1%	-19.7%
O=C1C=C(NCc2ccco2)C2(CCCCC2)O1	1.1%	?	?	-18.2%
N[C@@](C(=O)O)(c1ccc(P(=O)(O)O)cc1)C1CC1	-5.8%	-0.5%	-0.9%	2.4%
COC(=O)c1c(C)n(-c2ccccc2)c2ccc(O)cc12	?	5.1%	15.5%	-18.1%
